EBNA-1 inh: EBNA-1 DNA-binding inhibitors, primary screen, biochemical, fluorescence polarization. hit rate 0.34% among 300,000. inhibition, % at 14.8 µM. AID 1950, 2009; in the data active = inhibition above about 28%
pPAFAH FP inh: pPAFAH enzyme inhibitors, primary screen, biochemical, fluorescence polarization, human. Platelet-activating factor acetylhydrolase (Homo sapiens), Q13093. recombinant pPAFAH, FP-rhodamine probe fluorescence polarization. inhibition, % at 3.39 µM. hit rate 1.5% among 330,000. AID 463082, 2010;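 active = inhibition above the mean inhibition across the screen plus 3 SD, cut at about 25% in these data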;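 also: inhibitors block binding of the rhodamine activity-based probe so polarization drops; 0% = enzyme with DMSO and 100% = wells lacking pPAFAH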
PAFAH1B3 inh: PAFAH1B3 enzyme inhibitors, primary screen, biochemical, fluorescence polarization, human | hit rate 0.28% among 340,000 | recombinant PAFAH1B3, FP-rhodamine probe | inhibition, % at 3.39 µM | AID 492972, 2010;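 active = inhibition above the screen-wide average of all tested compounds plus 3 SD, cut at about 25% in these data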;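 also: 0% = enzyme with DMSO only and 100% = wells lacking PAFAH1B3 protein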
Target sequence (Q15102 whole entry, looked up): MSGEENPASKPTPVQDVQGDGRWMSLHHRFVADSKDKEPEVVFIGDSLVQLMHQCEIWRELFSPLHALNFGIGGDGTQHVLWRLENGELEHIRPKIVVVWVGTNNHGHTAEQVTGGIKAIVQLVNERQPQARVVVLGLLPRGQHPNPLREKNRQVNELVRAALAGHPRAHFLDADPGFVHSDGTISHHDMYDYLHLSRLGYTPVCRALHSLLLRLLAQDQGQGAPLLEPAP
PAFAH1B2 FP inh: PAFAH1B2 enzyme inhibitors, primary screen, biochemical, fluorescence polarization, human. recombinant PAFAH1B2, FP-rhodamine activity probe. Platelet-activating factor acetylhydrolase IB subunit alpha2 (Homo sapiens), P68402. hit rate 1.2% among 340,000. inhibition, % at 3.39 µM;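 active = inhibition above the mean of all tested compounds plus 3 SD, cut at about 24% in these data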;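 also: 0% = enzyme with DMSO and 100% = wells lacking PAFAH1B2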
Target sequence (P68402 whole entry, looked up): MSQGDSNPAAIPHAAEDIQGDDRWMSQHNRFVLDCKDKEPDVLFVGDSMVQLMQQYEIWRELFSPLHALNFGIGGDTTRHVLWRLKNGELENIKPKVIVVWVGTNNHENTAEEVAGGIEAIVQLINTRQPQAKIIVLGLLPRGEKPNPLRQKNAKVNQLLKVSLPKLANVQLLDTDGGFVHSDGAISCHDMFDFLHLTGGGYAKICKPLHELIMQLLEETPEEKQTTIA
PAFAH2 inh: PAFAH2 enzyme inhibitors, primary screen, biochemical, fluorescence polarization, human; Platelet-activating factor acetylhydrolase 2, cytoplasmic (Homo sapiens), Q99487; recombinant PAFAH2, FP-rhodamine activity probe; inhibition, % at 3.39 µM; hit rate 0.99% among 340,000;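 active = inhibition above the mean over all tested compounds plus 3 SD, cut at about 30% in these data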;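 also: inhibitors block probe labeling of enzyme so polarization drops; 0% = enzyme with DMSO and 100% = wells lacking PAFAH2 protein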
ZTA DNA inh: ZTA (EBV) inhibition in EBNA-1 counter-screen. hit rate 0.15% among 320,000. ZTA-DNA binding, fluorescence polarization. AID 2234. P03206. inhibition, % at 11 µM; in the data active = inhibition above about 33%
PAFAH2 FP conf: PAFAH2 enzyme inhibitors, confirmation, biochemical, fluorescence polarization, human; shares compounds with PAFAH2 inh; recombinant PAFAH2, FP-rhodamine activity probe; inhibition, % at 3.39 µM; hit rate 65% among 2,300;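 active = mean inhibition over three repeats above a set limit taken from the earlier primary screen, cut at about 30% in these data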;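 also: inhibitor blocks binding of rhodamine activity probe so polarization falls; 0% = enzyme with DMSO and 100% = wells lacking PAFAH2 protein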
An asterisk follows results filed as active; nt = not tested or not shown. Only some compounds are listed: those with a hit (about 2.9% of all), similar ones and a draw of the others.

SMILES	EBNA-1 inh	pPAFAH FP inh	PAFAH1B3 inh	PAFAH1B2 FP inh	PAFAH2 inh	ZTA DNA inh	PAFAH2 FP conf
O=C1NC(=S)S/C1=C\C=C\c1ccc([N+](=O)[O-])o1	nt	nt	17	9	43*	nt	27
O=S(=O)(NCc1ccccc1)NCc1ccccc1	0	5	6	1	8	-4	nt
Nc1ccc(C(=O)OCc2nc3ccccc3s2)cc1	2	1	6	-1	60*	-24	48*
CC[n+]1oc(-c2ccccc2)cc1C	14	-3	2	5	2	9	nt
CC1CCC(NC(=O)COC(=O)c2ccco2)CC1 (centres undefined)	nt	-5	0	6	67*	8	65*
CN(C)S(=O)(=O)c1cccc(NC(=O)COC(=O)/C=C/c2ccc(Br)o2)c1	6	2	-3	0	40*	30	35*
CCN(c1ccc(NC(=O)COC(=O)c2ccc(C)s2)cc1)C(C)C	-3	18	5	-1	46*	-8	40*
CC1CC1C(=O)OCC(=O)Nc1ncc(Cl)cc1Cl (centres undefined)	4	17	8	3	31*	-8	17
COc1cccc(C(=O)OCC(=O)Nc2cc(C)on2)c1OC	nt	8	7	2	74*	nt	52*
COc1ccccc1/C=C/C(=O)OCC(=O)Nc1ccc(Cl)cn1	0	24	4	3	83*	-8	79*
O=C(COC(=O)c1ccccc1NCCO)Nc1cccc(S(=O)(=O)NC2=NCCCCC2)c1	7	-1	11	0	2	-2	nt
CN(C)C(=O)CCc1ccc2c3c([nH]c2c1)[C@]1(C)[C@@H](C(=O)N2CCCCC2)C[C@H](CC(=O)NC(C)(C)C)C(=O)N1CC3	nt	-5	4	0	-1	nt	nt
CC1CCCN(C(=O)COC(=O)c2ccc3[nH]c4c(c3c2)CCCC4)C1 (centres undefined)	6	9	-2	5	41*	5	26
CCn1c(=O)cc(SCC(=O)N(C)Cc2ccccc2)c2ccccc21	-3	10	3	4	10	3	nt
CN(C(=O)Cn1cccc1C1=NC(c2ccccc2)CO1)c1ccccc1 (centres undefined)	-3	-6	-8	0	-6	-3	nt
Oc1c(CN2CCCCC2)cc(COCc2ccccc2)c2cccnc12	0	6	6	-2	7	4	nt
Cc1nn(C)cc1C1C2=C(CC(C)(C)CC2=O)N(c2ccccc2)C2=C1C(=O)CC(C)(C)C2	10	2	-3	2	9	4	nt
COc1ccccc1/C=C/C(=O)OCC(=O)NC(=O)NC1CCCC1	nt	-2	-6	5	58*	nt	44*
Cc1ccc(C)c(NC(=O)CSc2ccc(S(=O)(=O)N3CCCC3)cn2)c1	nt	9	14	9	3	10	nt
Cc1ccc2nc(SCC(=O)OCc3ccccc3)nc(=O)n2c1	1	0	10	5	-4	-4	nt
CCn1cc(C(=O)NCCCN(CC(C)C)CC(C)C)c(=O)c2cc(S(=O)(=O)N3CCOCC3)ccc21	-15	-2	6	-2	8	-2	nt
CC(=O)Nc1ccc(S(=O)(=O)N(C)CC(=O)OCC(=O)NNC(=O)c2ccccc2F)cc1	-2	2	-3	1	-4	-9	nt
COc1cc(/C=C2\C(=O)ON=C2c2ccccc2)cc(Cl)c1O	-5	2	-8	0	33*	-14	47*
O=C(O)c1cc(-n2[nH]c(=O)c3ccccc3c2=O)ccc1Cl	1	7	5	1	1	-7	nt
COc1cc(/C=C/C(=O)OCC(=O)NC(C)c2ccccc2)cc(OC)c1OC (centres undefined)	nt	5	8	3	31*	nt	14
SMILES	EBNA-1 inh	pPAFAH FP inh	PAFAH1B3 inh	PAFAH1B2 FP inh	PAFAH2 inh	ZTA DNA inh	PAFAH2 FP conf
C/C(Cc1ccccc1)=N\NC(=O)CNC(=O)c1ccccc1Br	1	7	7	-3	-12	15	nt
CCN(C(=O)c1ccc2c(SCC(=O)O)c3c(nc2c1)CCC3)c1cc(Cl)ccc1OC	17	1	7	6	1	15	nt
Cc1ccccc1NC(=O)COC(=O)CC1CCCC1	nt	nt	-1	4	43*	nt	29
CN(C)c1nc2c(c(N)nn2-c2ccc(Cl)cc2)c(=O)o1	-2	-4	4	2	47*	-3	41*
O=C(COC(=O)/C=C/c1ccccc1)NC1CCCC1	nt	9	7	6	84*	nt	74*
CCOc1cc(C(=O)OCC(=O)Nc2ccc(Cl)cn2)ccc1OCC(=O)N1CCOCC1	-5	22	3	2	83*	-3	71*
Cc1cc(=O)oc2c3c(cc(OCC(=O)NCc4cccnc4)c12)OC(C)(C)CC3	7	13	8	8	20	8	nt
Cc1cc(NS(=O)(=O)c2ccc(Nc3nc(-c4ccc(O)cc4)cs3)cc2)no1	-9	22	7	8	26	0	nt
COc1cc(C(C)=O)ccc1COc1ccc(C(=O)OCC(=O)NC(C)(C)C)cc1OC	7	20	-3	-2	74*	8	79*
CCN1C(=O)c2ccc(C(=O)Nc3c(C)cc(C)cc3C)cc2C1=O	1	-3	8	0	2	4	nt
Cn1cnc(S(=O)(=O)NC2CCN(Cc3c(F)cccc3Cl)CC2)c1	-2	-1	13	0	-1	-4	nt
O=C(COC(=O)c1ccc(Cl)c(S(=O)(=O)N2CCCC2)c1)NC1CCCC1	-9	20	9	1	41*	-6	29
CCCc1c(O)nc(SC2CC(=O)N(c3ccc(C)c(Cl)c3)C2=O)[nH]c1=O (centres undefined)	-8	7	nt	nt	nt	-6	nt
COc1ccc(-c2csc3nc(C)nc(N4CCN(c5ccc(C(C)=O)cc5)CC4)c23)cc1OC	4	4	12	1	6	11	nt
CC(=O)c1cccc(NC(=O)COC(=O)CC2CC3CCC2C3)c1 (centres undefined)	nt	20	-2	16	75*	-10	63*
CCOC(=O)N1CCN(S(=O)(=O)c2ccc(C(=O)Nc3ccc4c(c3)C(=O)NC4=O)cc2)CC1	5	-3	-2	-3	-19	-6	nt
COc1ccc(OC)c(CCNC(=O)CN2C(=O)CCSc3ccccc32)c1	13	2	17	16	36*	9	-7
Cc1cccc(C(=O)OCC(=O)NC(C)CCc2ccccc2)c1O (centres undefined)	12	5	8	1	3	-6	nt
O=C(COC(=O)/C=C/c1ccccc1Cl)NC1CCCCCC1	-6	21	6	-1	72*	0	75*
COCCN(CC1CCCN(C2Cc3ccccc3C2)C1)C(=O)c1cccc(C)c1 (centres undefined)	2	5	-3	2	32*	12	19
